Hits are enriched below; roughly 2.2% of the tested compounds scored in any of these assays.
Efflux pump inh = inhibitors of Candida antifungal efflux pumps expressed in yeast; AID 485275; 330,000 compounds, 0.44% hits; S. cerevisiae Candida pump triplex, Nile Red efflux; inhibition, % at 10 µM;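 active = plate passing quality check with inhibition over a set limit, or well fluorescence over plate mean plus 4 SD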;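 also: Nile Red retained in pooled yeast measured as flow cytometry median fluorescence; 0% = buffer negative control and 100% = Enniatin B positive control; higher means more Nile Red kept so more efflux inhibition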
SUMO Mot1 rescue = blocks SUMOylation pathway, rescuing yeast Mot1-301 growth | S. cerevisiae Mot1-301 growth rescue, ATP luminescence, 38.5C; percent above DMSO median, 100 means doubled | growth rescue, % at 18.8 µM | 320,000 compounds, 1% hits;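 active = every valid replicate shows activation above 250% relative to neutral control wells; inactive = the rest, any valid replicate at or below 250%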;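 also: OY570 slx delta 5 strain wells were the positive control but not used for scaling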
SKN-1 inh = C. elegans SKN-1 inhibition; AID 624304; inhibition, % at 21.8 µM; 360,000 compounds, 0.49% hits; C. elegans VP596 Pgst-4::GFP/RFP ratio, acrylamide-induced, 24 h;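 active = interference check ratio from 0.5 to 1.5 plus GFP to RFP signal ratio inhibition reaching or exceeding a fixed threshold, cut at about 30% in these data, passing the limit was not always enough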
HGIII-sPLA2 inh = Inhibits HGIII-sPLA2 liposome hydrolysis, primary screen. Q9NZ20. AID 743126. QFRET BODIPY PC-A2 liposome hydrolysis, fluorescence. 370,000 compounds, 0.56% hits. inhibition, % at 12.2 µM;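 active = inhibition above mean plus 3 SD of compounds lying within the high and low control bounds, cut at about 19% in these data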;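 also: 0% = median of test compound wells and 100% = no enzyme DMSO wells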
Target sequence (Q9NZ20 whole entry, looked up): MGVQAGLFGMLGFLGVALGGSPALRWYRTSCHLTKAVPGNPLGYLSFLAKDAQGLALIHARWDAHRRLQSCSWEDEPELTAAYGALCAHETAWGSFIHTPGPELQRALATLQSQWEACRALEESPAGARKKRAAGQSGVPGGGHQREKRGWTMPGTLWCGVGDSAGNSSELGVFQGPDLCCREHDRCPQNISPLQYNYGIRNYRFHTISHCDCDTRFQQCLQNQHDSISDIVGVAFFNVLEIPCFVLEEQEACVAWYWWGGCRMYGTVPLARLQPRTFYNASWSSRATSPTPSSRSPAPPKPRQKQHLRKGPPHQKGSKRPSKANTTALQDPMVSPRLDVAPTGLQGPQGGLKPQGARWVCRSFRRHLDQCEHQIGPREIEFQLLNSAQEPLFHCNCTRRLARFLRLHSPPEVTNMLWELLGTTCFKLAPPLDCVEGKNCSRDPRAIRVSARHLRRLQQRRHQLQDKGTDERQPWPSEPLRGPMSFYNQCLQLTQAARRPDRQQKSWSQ
Cmpd fluor yeast = compound fluorescence in yeast efflux pump counter-screen; S. cerevisiae AD/pABC3, flow cytometry; AID 588517; fluorescence ratio to DMSO, % at 10 µM; shares compounds with Efflux pump inh; 1,700 compounds, 4% hits;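 active = fluorescence ratio to DMSO above its plate's cutoff, the plate mean ratio plus 5 SD, cut at about 210% in these data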;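 also: unstained yeast with no Nile Red so the signal is compound autofluorescence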
Mdr1 pump inh = inhibitors of Candida albicans Mdr1 efflux pump | shares compounds with Efflux pump inh | S. cerevisiae AD/CaMDR1, Nile Red efflux, flow cytometry | inhibition, % at 10 µM | 1,700 compounds, 1% hits; in the data active = inhibition above about 26%;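 also: 0% = DMSO vehicle and 100% = reference inhibitor; higher means more Nile Red retained so more efflux inhibition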
CaCdr2 efflux inh = Candida Cdr2 efflux pump inhibition; S. cerevisiae AD/CaCDR2, Nile Red retention, flow cytometry; Nile Red retention ratio vs DMSO, % at 10 µM; AID 588520; 1,700 compounds, 4% hits; shares compounds with Efflux pump inh; in the data active = Nile Red retention ratio vs DMSO above about 190%;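 also: higher ratio means more blocking of Cdr2 efflux of the dye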
CaCdr1 efflux inh = blocks the Candida albicans Cdr1 efflux pump in yeast | S. cerevisiae AD/CaCDR1, Nile Red efflux, flow cytometry | 1,700 compounds, 1% hits | inhibition, % at 10 µM | AID 588522 | shares compounds with Efflux pump inh;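 active = inhibition above the screen-wide mean plus twice its standard deviation, cut at about 32% in these data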
Active calls of the source: *; nt = not tested or not shown.

SMILES	Efflux pump inh	SUMO Mot1 rescue	SKN-1 inh	HGIII-sPLA2 inh	Cmpd fluor yeast	Mdr1 pump inh	CaCdr2 efflux inh	CaCdr1 efflux inh
Oc1ccc(CCNc2ncnc3ccc(Cl)cc23)cc1	1.0*	9	17	-5	100	0	114	0
CNc1nc2[nH]c(=O)c3c(c2s1)OC(N)=C(C#N)C3c1ccccc1 (configuration not stated)	9.7*	3	3	9	117	0	96	0
NC(=O)c1c(N)[nH]c(C(=O)c2ccccc2)c1-c1cccc2ccccc12	nt	nt	nt	-1	nt	nt	nt	nt
COc1cc2c(cc1NC(=O)CSc1nnc(-c3cccnc3)n1-c1ccc(Br)cc1)oc1ccccc12	nt	nt	nt	1	nt	nt	nt	nt
CNC(=S)NNC(=O)c1cccc(C(F)(F)F)c1	0	3	9	6	nt	nt	nt	nt
Cc1ccc(Cn2nnc3c(=O)[nH]c(C4CCN(S(=O)(=O)c5ccccc5F)CC4)nc32)cc1	0	-12	-16	-36	104	0	106	0
CC(NC(=O)/C=C/c1ccco1)c1nc2ccccc2n1Cc1c(Cl)cccc1Cl (configuration not stated)	11*	-14	-2	-8	99	0	95	0
Cc1cccc(/C=N/NC(=O)Cc2ccc(Cl)cc2)c1O	0	10	17	-8	nt	nt	nt	nt
O=c1nc(-c2ccccc2)c(-c2ccccc2)n[nH]1	0	-6	-7	-3	nt	nt	nt	nt
CN(Cc1ccccc1)C(=O)COC(=O)CNS(=O)(=O)c1ccc2ccccc2c1	75*	235	19	-9	97	0	101	0
O=C(c1ccc2c(c1)OCO2)N1CCC2(CC1)Oc1ccc(F)cc1C(=O)C21CC(c2cccnc2)=NO1 (configuration not stated)	0	-16	11	-11	nt	nt	nt	nt
COc1cccc(CN(C)C(=O)CCc2nnc(-c3ccsc3)o2)c1	0	3	5	-1	nt	nt	nt	nt
O=C(CCCc1ccccc1)Nc1cccc([N+](=O)[O-])c1	0.8*	25	5	-7	100	0	123	0
O=C(Cn1c2ccc(F)cc2c2nc3n(c(=O)c21)CCS3)Nc1ccccc1F	0.4*	-1	nt	nt	480*	1	120	1
Fc1ccc(Oc2nnnn2-c2ccccc2)cc1	0	-10	7	0	nt	nt	nt	nt
COC(=O)C1=C(C)N(C)C(=NCC2CC2)NC1c1ccc(F)cc1 (configuration not stated)	nt	nt	nt	0	nt	nt	nt	nt
CSCc1ccc(C(=O)NCCSc2ccc(Br)cc2)cc1	7.4*	-2	6	-2	93	0	87	0
CN(C)/C=C1/Sc2ccccc2C1=O	0	10	1	-6	nt	nt	nt	nt
CC1CCN(CCOc2cccc(Br)c2)CC1	3	-8	3	1	nt	nt	nt	nt
COc1ccc(OC)c(N(/C(N)=N/c2nc(C)cc(C)n2)S(=O)(=O)c2ccc(NC(C)=O)cc2)c1	0	41	3	2	nt	nt	nt	nt
CCCNC(=O)CN1C(=O)NC(CCSC)C1=O (configuration not stated)	0	0	1	-6	nt	nt	nt	nt
Cc1cc(C)c(NC(=S)N2CCN(c3ccc([N+](=O)[O-])cn3)CC2)cc1C	0	15	-2	11	nt	nt	nt	nt
Cc1nn(-c2ccccc2)c(C)c1NC(=O)COC(=O)c1ccccc1OC(F)F	0	-6	17	-1	nt	nt	nt	nt
COC(=O)c1cc2c(c3c4cc(OC)ccc4n(S(=O)(=O)c4ccc(OC)cc4)c13)C(=O)N(C1CCCCC1)C2	nt	nt	nt	-2	nt	nt	nt	nt
Cc1ccc(C(=O)OCC(=O)NCCN2C(=O)CSC2=O)cc1	0	265	4	13	101	0	102	0
